Assay outcomes as filed in PubChem BioAssay.
TGFb inhibitor – inhibitors of TGF-b signaling; HepG2 CAGA-GFP TGF-b/SMAD3 reporter, GFP fluorescence, 18 h; TGF-beta stimulated, 500 pg/mL final; Potency, µM (highest dose often 46.1 µM), inactives show at the top dose activity, negative = inhibition, usual class: inhibitors; actives 1.2% (n = 410,000); AID 588855; note: potency is the fitted concentration of half-maximal effect; % is set by controls: 0 for no effect and ±100 for the full control effect; nearly all actives have a fitted effect of over 65% in size
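First, reporter cells (HEPG2 CAGA-GFP) rested 2 h at 37 degrees C. Next, compounds were pinned in and TGF-beta added to 500 pg/mL final. After 18 h, GFP was imaged per cell and summed per well.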
TDP1 block – inhibitors of human tyrosyl-DNA phosphodiesterase TDP1; recombinant TDP1, AlphaScreen DNA substrate cleavage; Potency, µM (series often up to 130 µM), inactives show top-dose activity change, negative = inhibition, usual class: inhibitors; actives 0.28% (n = 350,000); note: potency is the fitted concentration of half-maximal effect; % is set by controls: 0 for no effect and ±100 for the full control effect; nearly all actives have a fitted effect of over 40% in size
Target sequence (Q9NUW8 whole entry, looked up): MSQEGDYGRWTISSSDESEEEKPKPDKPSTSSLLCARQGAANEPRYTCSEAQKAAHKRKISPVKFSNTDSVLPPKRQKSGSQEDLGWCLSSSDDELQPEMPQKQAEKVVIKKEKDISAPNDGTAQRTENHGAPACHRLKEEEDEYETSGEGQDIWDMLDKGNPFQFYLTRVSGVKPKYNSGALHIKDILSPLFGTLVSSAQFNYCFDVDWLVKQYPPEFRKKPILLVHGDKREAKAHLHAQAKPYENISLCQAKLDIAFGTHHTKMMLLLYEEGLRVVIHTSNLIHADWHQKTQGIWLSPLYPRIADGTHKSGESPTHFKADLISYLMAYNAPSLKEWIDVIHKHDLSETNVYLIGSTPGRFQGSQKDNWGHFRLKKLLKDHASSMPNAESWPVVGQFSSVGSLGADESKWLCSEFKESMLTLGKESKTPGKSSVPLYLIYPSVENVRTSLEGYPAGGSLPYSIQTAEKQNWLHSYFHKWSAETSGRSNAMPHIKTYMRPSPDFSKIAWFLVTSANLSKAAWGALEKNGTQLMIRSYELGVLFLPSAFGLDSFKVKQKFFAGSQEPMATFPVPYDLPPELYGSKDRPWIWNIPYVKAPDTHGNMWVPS
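Here, a 5' biotin and 3' phosphotyrosine-FITC DNA oligonucleotide reports Tdp1 activity: intact substrate bridges AlphaScreen beads, while cleavage leaves a 3' phosphate and drops signal. All incubations at room temperature.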
HepG2 viability – HepG2 cytotoxicity, counter-screen for TGF-b inhibitors | HepG2 CAGA-GFP viability, ATP luminescence, 18 h | Potency, µM (highest dose often 46.1 µM), without a hit: top-dose activity change, negative = cytotoxicity, hits mostly cytotoxic | actives 0.76% (n = 410,000) | AID 588856; note: potency is the fitted concentration of half-maximal effect
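HepG2 CAGA-GFP cells (1000/well, DMEM with 1% FBS) received compound, then TGF-beta at 500 pg/mL final, and were incubated 18 hours at 37 degrees C. Viability was read by CellTiter-Glo luminescence. Media-only wells were set as complete cell-killing and DMSO as no toxicity.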
DT40 TDP1 no CPT – qHTS for Inhibitors of human tyrosyl-DNA phosphodiesterase 1 (TDP1): qHTS in cells in absence of CPT; Potency, µM (titrated, usually from 46.2 µM), inactives show top-dose activity change, negative = growth inhibition, most hits filed as inhibitors; AID 686978, 2013; DT40 Tdp1-/- hTDP1 cells, no CPT, ATP luminescence, 48 h; actives 15% (n = 420,000); note: potency is the fitted concentration of half-maximal effect; % is set by controls: 0 for no effect and ±100 for the full control effect; nearly all actives have a fitted effect of over 55% in size
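Chicken DT40 Tdp1-/- cells stably complemented with human TDP1 were seeded at 400 cells/well with DMSO in place of 20 nM camptothecin. After compound pinning, cells grew at least 48 hr at 37 °C; viability read by CellTiter-Glo luminescence.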
IL1B secr inh – inhibitors of inflammasome signaling (IL-1 beta secretion); THP-1 LPS/ATP IL-1B secretion, AlphaLISA, 16 h; active compounds read low; activity change, % at 57.5 µM; actives 4.7% (n = 360,000); AID 743279; in the data active = activity change below about -50%; inconclusive = mostly about -30% to -49%; note: % is set by controls: 0 for no effect and ±100 for the full control effect
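THP-1 cells pretreated 1 hr with compounds (up to 57.5 uM final), then stimulated with LPS (250 ng/mL final) plus ATP (1.25 mM final); secreted IL-1B measured by AlphaLISA after 16 hr, decreased signal indicating inhibition.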
TDP1 cell CPT – growth inhibition of DT40 Tdp1-/-;hTDP1 cells with camptothecin (screen for TDP1 inhibitors); actives 12% (n = 420,000); chicken DT40 Tdp1-/-;hTDP1 cells + 20 nM CPT, ATP luminescence, 48 h; Potency, µM (highest dose often 46.2 µM), for inactives: top-dose activity change, negative = growth inhibition, hits mostly inhibitors; note: potency is the fitted concentration of half-maximal effect; % is set by controls: 0 for no effect and ±100 for the full control effect; nearly all actives have a fitted effect of over 55% in size
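Chicken DT40 Tdp1-/- cells stably complemented with human TDP1 were seeded at 400 cells/well in medium containing 20 nM camptothecin, exposed to pin-transferred compounds, and grown at 37 °C for at least 48 hr. Viability was read as ATP luminescence.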
An asterisk follows results filed as active; ? = inconclusive; · = not tested or not shown; ! = repeats disagree; [ ] = another dose, or the depositor's remark. Most compounds without a hit are left out; they make up all but 18% or so of the library. Unless noted, calls come from the whole dose curve; as a rule, active = well fitted curve in the direction sought with a large enough effect; inconclusive = small, poorly fitted or top-dose-only effect, or another doubt; inactive = no such curve, though single readings can be large; an effect the other way counts as inactive or inconclusive.

SMILES | TGFb inhibitor | TDP1 block | HepG2 viability | DT40 TDP1 no CPT | IL1B secr inh | TDP1 cell CPT
COc1cc(OC)c(-c2nn3c(-c4n[nH]c5c4CCC5)nnc3s2)cc1OC | 25% | 1% | 10% | 11µM*! | · | ?
COCCNCC1C(Oc2ccc(Cl)cc2)C(=O)N1c1ccccc1C (configuration not stated) | 5% | 1% | -10% | ? | -17 | ?
Cc1cccc(Nc2nc(-c3ccc(O)c(O)c3)cs2)n1 | ? | 9% | -33% | 1.6µM* | -4 | 2.1µM*
COc1ccc(-c2[nH]c(-c3ccccc3)nc2SCC(=O)NC2CCCC2)cc1 | -43% | -2%[12.3 µM] | -31% | 21µM* | ? | 23µM*
CCc1cccc(NC(=S)N(CCOC)C(C)c2ccco2)c1 (configuration not stated) | ? | 8% | -52% | ? | 11 | ?
CC1=NN(/C(=N\c2nnc(C)s2)Nc2ccccc2)[C@H](c2cccc3ccccc23)S1 | -29% | -1% | -12% | ? | -5 | 23µM*
CCOc1ccc(C2NC(=O)C(C#N)=C(S)N2c2ccc(C)cc2)cc1OC (configuration not stated) | -24% | -1% | -22% | ? | -59* | ?
CCCn1c2ccccc2c2cnn(CC(=O)N3CCN(c4ccccc4F)CC3)c(=O)c21 | ? | 4% | -15% | ? | · | ?
O=[n+]1cc(-c2ccc(Cl)cc2)n([O-])c2c1CCCCC2 | ? | -5% | -13% | ? | -12 | -10%
CCN(c1ccc(Cl)cc1)S(=O)(=O)c1nnc(NC(=O)C(C)C)s1 | -1% | -3% | -9% | -27% | -2 | 6%
CC(C)CC(c1nnnn1Cc1ccco1)N1CCN(c2cccc(Cl)c2)CC1 (configuration not stated) | -12% | -4% | 2% | 16µM* | -21 | ?
CCOC(=O)c1c(C)oc2nc(C)nc(NCCCN3CCN(c4ccccc4OC)CC3)c12 | -13% | 7% | -3% | 23µM* | · | ?
Cc1ccccc1C(=O)Nc1ccccc1C(=O)OCc1cc(=O)n2ccsc2n1 | 4% | 4% | 3% | -12% | · | -1%
Cc1ccccc1N=CC1=C(O)c2ccccc2C1=O | -12% | -2% | -12% | 16µM* | -8 | ?
CCOc1ccc(NC(=O)c2cc(=O)c3ccc(C)c(C)c3o2)cc1 | 0% | 7% | 1% | 9.2µM* | · | ?
Cc1ccc2nc3n(c(=O)c2c1)-c1ccc(Cl)cc1C(=O)NC3Cc1ccccc1 (configuration not stated) | · | 0% | · | · | · | ·
Cc1ccc(OCC(O)Cn2c(=N)n(CCN3CCOCC3)c3ccccc32)cc1 (configuration not stated) | -11% | 5% | -23% | 23µM* | ? | ?
COc1ccccc1N1CCN(CC(=O)c2c(C)n(C)c3ccccc23)CC1 | -6% | 1% | -29% | ? | -2 | ?
C[C@]12CC[C@@H]3c4ccc(O)cc4CC[C@H]3[C@@H]1CC[C@@H]2OC(=O)CCC(=O)O | 3% | 5% | -1% | 1% | 3 | 0.73µM*
CCOC(=O)c1sc(NC(=O)CCN2CCN(C)CC2)c(C(=O)OCC)c1C | -1% | -6% | -1% | ? | -11 | ?
O=C(CCc1nc(-c2ccccc2F)no1)Nc1cccc(C(F)(F)F)c1 | -26% | -8% | -21% | 15µM* | · | 18µM*
